From PubChem
Shown are actives, neighbours in structure and some others; about 2.4% of the full set was active somewhere.
Pol kappa inh-1: qHTS for Inhibitors of Polymerase Kappa | purified Pol kappa, fluorescent DNA synthesis assay, 10 min | Potency, µM (series often up to 107 µM), for the others: at the top dose activity, negative = inhibition, hits mostly inhibitors | 400,000 tested, 0.53% active | AID 588579, 2011; also: potency is read from the fitted curve at half-maximal effect; % is scaled to controls: 0 for no effect and ±100 for the full control effect
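Inhibition of 10 nM Pol kappa is measured by a fluorescent read-out at 0 and 10 min following addition of 50 nM substrate (final), with a 15-min room-temperature compound preincubation.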
Pol eta inh-1: qHTS for Inhibitors of Polymerase Eta; 390,000 tested, 1.2% active; recombinant Pol eta, fluorescent DNA replication assay; DNA polymerase eta (Homo sapiens), Q9Y253; Potency, µM (top dose mostly 114 µM), without a hit: top-dose activity change, negative = inhibition, usual class: inhibitors; AID 588591, 2011; also: potency is read from the fitted curve at half-maximal effect; % is scaled to controls: 0 for no effect and ±100 for the full control effect
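Pol eta (10 nM) was preincubated with compounds for 15 min at room temperature, after which fluorescent replication substrate (50 nM final) was added to start the reaction. Fluorescence was read kinetically at 0 and 10 min.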
TDP1 inh: qHTS Assay for Inhibitors of Tyrosyl-DNA Phosphodiesterase (TDP1); Tyrosyl-DNA phosphodiesterase 1 (Homo sapiens), Q9NUW8; Potency, µM (series often up to 130 µM), inactives show at the top dose activity change, negative = inhibition, usual class: inhibitors; 350,000 tested, 0.28% active; recombinant TDP1, AlphaScreen DNA substrate cleavage; also: potency is read from the fitted curve at half-maximal effect; % is scaled to controls: 0 for no effect and ±100 for the full control effect; nearly all actives have a fitted effect of over 40% in size
Target sequence (Q9NUW8 whole entry, looked up): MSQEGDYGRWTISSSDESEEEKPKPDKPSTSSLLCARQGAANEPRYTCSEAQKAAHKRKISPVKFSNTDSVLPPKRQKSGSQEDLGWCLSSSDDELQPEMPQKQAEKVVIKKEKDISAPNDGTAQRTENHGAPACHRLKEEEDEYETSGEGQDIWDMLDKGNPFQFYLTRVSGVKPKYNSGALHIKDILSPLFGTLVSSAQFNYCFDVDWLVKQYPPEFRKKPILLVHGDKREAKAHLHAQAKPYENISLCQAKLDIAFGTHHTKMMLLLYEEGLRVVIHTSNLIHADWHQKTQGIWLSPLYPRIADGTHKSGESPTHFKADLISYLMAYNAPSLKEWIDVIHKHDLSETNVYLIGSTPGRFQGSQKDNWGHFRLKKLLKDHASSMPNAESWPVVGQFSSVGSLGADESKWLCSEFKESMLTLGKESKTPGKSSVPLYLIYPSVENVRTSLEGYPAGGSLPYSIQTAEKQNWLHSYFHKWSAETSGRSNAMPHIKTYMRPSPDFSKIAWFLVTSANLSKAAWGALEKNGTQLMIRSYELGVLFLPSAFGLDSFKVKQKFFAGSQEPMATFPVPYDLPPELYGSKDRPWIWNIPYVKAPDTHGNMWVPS
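AlphaScreen read-out: signal falls as enzyme removes the 3' tyrosine-FITC from a 5'-biotinylated DNA oligo (15 nM, 5 min, RT). Enzyme was E. coli-made recombinant Tdp1 at 1 nM, exposed to compound for 15 min beforehand; beads 10 ug/ml, 10 min.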
POLI inh: qHTS for Inhibitors of Polymerase Iota. DNA polymerase iota (Homo sapiens), Q9UNA4. Pol iota fluorescent replication assay, 10 min. Potency, µM (series often up to 115 µM), inactives show top-dose activity, negative = inhibition, hits mostly inhibitors. 390,000 tested, 1% active. AID 588590, 2011; also: potency is read from the fitted curve at half-maximal effect
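Fluorescent replication assay read twice, at 0 min and 10 min after adding 50 nM (final) substrate. Enzyme (10 nM) and compounds were first incubated 15 min at room temperature; enzyme-free buffer wells were negative controls.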
POLB inh: qHTS Assay for Inhibitors of DNA Polymerase Beta. Potency, µM (titrated, usually from 114 µM), for inactives: top-dose activity change, negative = inhibition, usual class: inhibitors. AID 485314, 2010. Pol beta primer extension/strand displacement, fluorescence kinetic. 340,000 tested, 1.3% active. P06746; also: potency is read from the fitted curve at half-maximal effect; % is scaled to controls: 0 for no effect and ±100 for the full control effect
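Values derive from four-parameter Hill fits of normalized kinetic data: reads at 0 and 10 min following addition of 50 nM substrate to 10 nM Pol beta preincubated 15 min with compound.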
GALK inh confirm: Confirmation Assay for Inhibitors of Human Galactokinase (GALK); purified GALK, Kinase-Glo ATP depletion luminescence; 150 tested, 70% active; Potency, µM (highest dose often 115 µM), for inactives: top-dose activity, negative = inhibition, most hits filed as inhibitors; shares compounds with Pol eta inh-1
Redox cycling: Confirmatory Assay for Inhibitors of Human Galactokinase (GALK): Phenol-HRP redox assay counterscreen. shares compounds with Pol eta inh-1. Phenol red-HRP H2O2 redox cycling, absorbance 600 nm. Potency, µM (top dose mostly 115 µM), for inactives: at the highest dose activity change, negative = H2O2 signal, actives largely listed as inhibitors. 150 tested, 40% active
HEK293 viability: Secondary Assay for Inhibitors of Human Galactokinase (GALK): HEK-293 Cell Viability Assay; shares compounds with Pol eta inh-1; Potency, µM (series often up to 46.1 µM), for inactives: at the top dose activity change, negative = cytotoxicity, hits mostly inhibitors; AID 2547, 2010; HEK-293 viability, ATP luminescence (CellTiter-Glo), 24/48 h; 170 tested, 10% active; also: potency is read from the fitted curve at half-maximal effect; % is scaled to controls: 0 for no effect and ±100 for the full control effect
Pol kappa inh-2: qHTS for Inhibitors of Polymerase Kappa: Confirmatory Assay for Cherry-picked Compounds | shares compounds with Pol eta inh-1 | purified Pol-kappa, fluorescent strand-displacement substrate | Potency, µM, usual class: inhibitors | 920 tested, 76% active; also: potency is read from the fitted curve at half-maximal effect
Pol eta inh-2: qHTS for Inhibitors of Polymerase Eta: Confirmatory Assay for Cherry-picked Compounds; 2,600 tested, 64% active; shares compounds with Pol eta inh-1; AID 720502, 2013; Potency, µM, hits mostly inhibitors; Pol eta primer extension, TAMRA/BHQ fluorescence, 10 min; also: potency is read from the fitted curve at half-maximal effect
Starred values were filed as active, the others as inactive; ? = inconclusive; . = not tested or not shown; [ ] = remark or other dose. Calls follow the shape of the dose curve; as a rule, active = well fitted curve in the direction sought with a large enough effect; inconclusive = small, poorly fitted or top-dose-only effect, or another doubt; inactive = no such curve, though single readings can be large; an effect the other way counts as inactive or inconclusive.

SMILES	Pol kappa inh-1	Pol eta inh-1	TDP1 inh	POLI inh	POLB inh	Pol eta inh-2	others
CC1(C)OC(C)(C)/C(=C/Nc2ccc(O)cc2)C1=O	-28%	18µM*	5%	?	?	?	Pol kappa inh-2=?
O=C(c1cc(-c2ccco2)on1)N1CCCc2ccccc21	79µM*	79µM*	9%	?	35µM*	?
CCOc1ccc(CCNC(=O)CN2C(=O)COc3ccc(S(=O)(=O)N4CCCC4)cc32)cc1	2%	-8%	5%	5%	16%	.
N#C/C(=C\c1coc2ccc(O)cc2c1=O)C(=O)Nc1nc2ccccc2s1	2.8µM*	3.5µM*	.	?	?	.	GALK inh confirm=33µM*;Redox cycling=-1%;HEK293 viability=?
Cc1ccc(C)c2c(/C=C/c3ccc(N(C)C)cc3)ccnc12	-4%	.	.	?	.	.
C=C(NC(=O)C(=C)NC(=O)c1csc(C2=NC3c4csc(n4)C4NC(=O)c5csc(n5)C(C(C)(O)C(C)O)NC(=O)C5CSC(=N5)C(=CC)NC(=O)C(C(C)O)NC(=O)c5csc(n5)C3(CC2)NC(=O)C(C)NC(=O)C(=C)NC(=O)C(C)NC(=O)C(C(C)CC)NC2C=Cc3c(C(C)O)cc(nc3C2O)C(=O)OC4C)n1)C(N)=O (stereo not drawn)	-12%[60.1 µM]	.	5%	.	.	.
O=C(O)c1cccc(N2C(=O)C=CC2=O)c1	.	20µM*	.	.	.	54*
Cc1cc(=O)[nH]c(SCC(=O)c2ccccc2)c1C#N	-9%	-14%	7%	5%	-18%	.
COc1ccc(C2CC(=O)c3c(O)cc(O)cc3O2)cc1O (stereo not drawn)	-17%	1%	-1%[56.1 µM]	-8%	.	.
COc1ccc(OC)c(/C=N/NC(=O)c2ccc3nc[nH]c3c2)c1	-11%	-20%	-2%	2%	-7%	.
O=S(=O)(Nc1nc2n(n1)C(c1ccccc1)C=C(c1ccc(Cl)cc1)N2)c1ccccc1 (stereo not drawn)	0%	89µM*	.	-19%	22%	?	Pol kappa inh-2=67*
C=CCNC(=S)N/N=C/c1ccc(OCc2ccccc2Cl)cc1	0%	-16%	4%	18%	1%	.
Cc1cc(C)cc(-n2nnc(-c3nsc(NC(=O)c4ccccc4Cl)n3)c2C)c1	-11%	?	?	?	7.9µM*	.	Pol kappa inh-2=?
CCOc1cccc2sc(N3CCN(C(=O)c4ccc5c(c4)CCCC5)CC3)nc12	-3%[60.1 µM]	4%	-3%	21%	-3%	.
CCc1ccc(Nc2sc(C(=O)c3ccccc3)c(N)c2S(C)(=O)=O)cc1	-9%	-25%	8%	30%	1%	.
Cc1ccc(-c2nnc(Nc3cccc(O)c3)c3ccccc23)cc1S(=O)(=O)NCCO	-24%	?	4%	17%	1%	.
O=C(N/N=C/c1ccc(O)c(O)c1)c1ccc(-n2cnnn2)cc1	79µM*	22µM*	?	45µM*	.	?
COc1ccc(Br)cc1[C@@H]1Nc2ccc(C(=O)O)cc2[C@@H]2C=CC[C@@H]21	35µM*	79µM*	.	25µM*	-22%	30*
Cc1ccc(/C=c2\sc3nc(-c4cccnc4)nn3c2=O)cc1	-21%	10µM*	2%	?	?	?
